# Records with an inconclusive call do not appear. Activity calls are given as the source filed them. Calls come from the whole dose curve; as a rule, active = well fitted curve in the direction sought with a large enough effect; inconclusive = small, poorly fitted or top-dose-only effect, or another doubt; inactive = no such curve, though single readings can be large; an effect the other way counts as inactive or inconclusive.
# Assay: qHTS of pediatric cancer cell lines to identify multiple opportunities for drug repurposing: Confirmatory screen for OHS-50 cells (AID 1347128);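 note: compound exposure lasted 48 h at 37 degrees C; nearly all actives have a fitted effect of over 55% in size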; for activity change, negative = cytotoxic: % is set by controls: 0 for no effect and ±100 for the full control effect
# Conditions: OHS-50 osteosarcoma cells viability; series mostly up to 45.9 µM; activity change, negative = cytotoxic: at the top concentration
# In short: (§1)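 Cells (500-1,000/well) rested 5 h, then received compounds for 48 h; metabolically active cells were measured by CellTiter-Glo luminescence. Final concentrations spanned up to 46 µM (MIPE, 11-point) or 0.59 nM-46 µM (NPC, 8-point) in primary screens, 11-point in follow-ups.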
# Potency is the fitted concentration of half-maximal effect.
Structure (SMILES),Potency,"activity change, negative = cytotoxic"
Cc1[nH]c2ccccc2c1CCNCc1ccc(C=CC(=O)NO)cc1,0.293 µM (active),
CN1CCN(Cc2ccc(NC(=O)Nc3ccc(Oc4cc(NC(=O)C5CC5)ncn4)cc3)cc2C(F)(F)F)CC1,0.585 µM (active),
COc1c(OCCCN2CCOCC2)ccc2c3n(c(=NC(=O)c4cnc(N)nc4)nc12)CCN3,2.29 µM (active),
CN(C)CC(C)(C)CNc1nn2c(-c3ccccc3)nnc2cc1C1CCC1,,-16.3% (inactive)
COc1cccc2c(NCc3ccccc3)nc(-n3c(N)nc4ccccc43)nc12,8.27 µM (active),
Cc1nc2ccc(CN(C)c3ccc(C(=O)N[C@@H](CCC(=O)O)C(=O)O)s3)cc2c(=O)[nH]1,,-10.3% (inactive)
CN(c1ncccc1CNc1nc(Nc2ccc3c(c2)CC(=O)N3)ncc1C(F)(F)F)S(C)(=O)=O,5.85 µM (active),
CNC(=O)c1nn(C)c2c1C(C)(C)Cc1cnc(Nc3ccc(N4CCN(C)CC4)cc3)nc1-2,5.85 µM (active),
Cc1cc(Nc2cc(N3CCN(C)CC3)nc(Sc3ccc(NC(=O)C4CC4)cc3)n2)n[nH]1,9.27 µM (active),
O=C(C=Cc1cccc(S(=O)(=O)Nc2ccccc2)c1)NO,7.59 µM (active),
Cc1ccc(-c2ncn(-c3ccc(Nc4nccc(-c5cccc(N6CCOCC6)c5)n4)cc3)n2)cn1,0.537 µM (active),
Cc1nc2cnc3ccc(C#Cc4cccnc4)cc3c2n1-c1ccc(C(C)(C)C#N)cc1,3.39 µM (active),
Cc1cn2c(-c3cn[nH]c3)cnc2c(Nc2ccc(C(=O)N3CCNCC3)cc2F)n1,16.5 µM (active),
OCCCNc1cc(-c2ccnc(Nc3cccc(Cl)c3)n2)ccn1,0.329 µM (active),
C[C@@H](Oc1cc(-c2cnn(C3CCNCC3)c2)cnc1N)c1c(Cl)ccc(F)c1Cl,14.7 µM (active),
CN1CCN(c2cc(C(=O)Nc3ccc4c(c3)-c3c(c(C(N)=O)nn3-c3ccc(F)cc3)CC4)c(Cl)cn2)CC1,23.3 µM (active),
CNC(=O)c1ccccc1Nc1nc(Nc2ccc(N3CCOCC3)cc2OC)ncc1Cl,2.93 µM (active),

Structure (SMILES),Potency,"activity change, negative = cytotoxic"
CNC(=O)c1c(F)cccc1Nc1nc(Nc2cc3c(cc2OC)CCN3C(=O)CN(C)C)nc2[nH]ccc12,16.5 µM (active),
COc1cc2c(Oc3ccc(NC(=O)C4(C(=O)Nc5ccc(F)cc5)CC4)cc3F)ccnc2cc1OCCCN1CCOCC1,3.69 µM (active),
O=C(C=Cc1cccnc1)NCCCCC1CCN(C(=O)c2ccccc2)CC1,,6.76% (inactive)
Cc1ccc(C(=O)Nc2ccc(CN3CCN(C)CC3)c(C(F)(F)F)c2)cc1C#Cc1cnc2cccnn12,,-61.3% (inactive)
CN(C)Cc1c(C(=O)NCCOc2ccc(C(=O)NO)cc2)oc2ccccc12,1.65 µM (active),
CC[C@@H]1C(=O)N(C)c2cnc(Nc3ccc(C(=O)NC4CCN(C)CC4)cc3OC)nc2N1C1CCCC1,0.0522 µM (active),
Cc1cn(-c2cc(NC(=O)c3ccc(C)c(Nc4nccc(-c5cccnc5)n4)c3)cc(C(F)(F)F)c2)cn1,18.5 µM (active),
CCc1c2c(nc3ccc(O)cc13)-c1cc3c(c(=O)n1C2)COC(=O)[C@]3(O)CC,,4.54% (inactive)
COc1ccc(-c2cc3c(C)nc(N)nc3n(C3CCC(OCCO)CC3)c2=O)cn1 (stereo not drawn),,4.99% (inactive)
COc1cccc(-c2ccc(NC(=O)C3=C(C(=O)O)CCC3)c(F)c2)c1,,-8.44% (inactive)
C[C@@H](Oc1cc(-n2cnc3ccc(CN4CCN(C)CC4)cc32)sc1C(N)=O)c1ccccc1C(F)(F)F,0.0759 µM (active),
CC(C)(C)c1cnc(CSc2cnc(NC(=O)C3CCNCC3)s2)o1,0.329 µM (active),
CN1CC[C@@H](c2c(O)cc(O)c3c(=O)cc(-c4ccccc4Cl)oc23)[C@@H](O)C1,0.414 µM (active),
CC(C)c1cnn2c(NCc3ccccc3)cc(N[C@@H](CO)[C@H](O)CO)nc12,0.522 µM (active),
Cc1ccc(C(N)=O)cc1Nc1nccc(-c2cn(C(C)C)c3cnccc23)n1,12 µM (active),
Nc1ncnc2c1c(-c1cnc3[nH]ccc3c1)nn2C1CCCC1,1.85 µM (active),
C=CC(=O)Nc1cccc(Oc2nc(Nc3ccc(N4CCN(C)CC4)cc3)ncc2Cl)c1,5.22 µM (active),

# Assay: qHTS of pediatric cancer cell lines to identify multiple opportunities for drug repurposing: Confirmatory screen for SK-N-SH cells (AID 1347129);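 note: cells exposed to compound for 48 h before viability read; nearly all actives have a fitted effect of over 60% in size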;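 for activity change, negative = cytotoxic: plate controls were DMSO for no effect and bortezomib control for full effect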
# Conditions: SK-N-SH neuroblastoma cell viability; series mostly up to 46.1 µM; activity change, negative = cytotoxic: at the top concentration
# In short: as §1
Structure (SMILES),Potency,"activity change, negative = cytotoxic"
Cc1[nH]c2ccccc2c1CCNCc1ccc(C=CC(=O)NO)cc1,0.469 µM (active),
CN1CCN(Cc2ccc(NC(=O)Nc3ccc(Oc4cc(NC(=O)C5CC5)ncn4)cc3)cc2C(F)(F)F)CC1,0.743 µM (active),
COc1c(OCCCN2CCOCC2)ccc2c3n(c(=NC(=O)c4cnc(N)nc4)nc12)CCN3,2.04 µM (active),
CN(C)CC(C)(C)CNc1nn2c(-c3ccccc3)nnc2cc1C1CCC1,,-19.8% (inactive)
COc1cccc2c(NCc3ccccc3)nc(-n3c(N)nc4ccccc43)nc12,8.33 µM (active),
Cc1nc2ccc(CN(C)c3ccc(C(=O)N[C@@H](CCC(=O)O)C(=O)O)s3)cc2c(=O)[nH]1,,-13% (inactive)
CN(c1ncccc1CNc1nc(Nc2ccc3c(c2)CC(=O)N3)ncc1C(F)(F)F)S(C)(=O)=O,3.72 µM (active),
CNC(=O)c1nn(C)c2c1C(C)(C)Cc1cnc(Nc3ccc(N4CCN(C)CC4)cc3)nc1-2,1.18 µM (active),
Cc1cc(Nc2cc(N3CCN(C)CC3)nc(Sc3ccc(NC(=O)C4CC4)cc3)n2)n[nH]1,11.8 µM (active),
O=C(C=Cc1cccc(S(=O)(=O)Nc2ccccc2)c1)NO,13.6 µM (active),
Cc1ccc(-c2ncn(-c3ccc(Nc4nccc(-c5cccc(N6CCOCC6)c5)n4)cc3)n2)cn1,0.303 µM (active),
Cc1nc2cnc3ccc(C#Cc4cccnc4)cc3c2n1-c1ccc(C(C)(C)C#N)cc1,2.15 µM (active),
Cc1cn2c(-c3cn[nH]c3)cnc2c(Nc2ccc(C(=O)N3CCNCC3)cc2F)n1,7.43 µM (active),
OCCCNc1cc(-c2ccnc(Nc3cccc(Cl)c3)n2)ccn1,0.148 µM (active),
C[C@@H](Oc1cc(-c2cnn(C3CCNCC3)c2)cnc1N)c1c(Cl)ccc(F)c1Cl,7.43 µM (active),
CN1CCN(c2cc(C(=O)Nc3ccc4c(c3)-c3c(c(C(N)=O)nn3-c3ccc(F)cc3)CC4)c(Cl)cn2)CC1,20.9 µM (active),
CNC(=O)c1ccccc1Nc1nc(Nc2ccc(N3CCOCC3)cc2OC)ncc1Cl,1.18 µM (active),

Structure (SMILES),Potency,"activity change, negative = cytotoxic"
CNC(=O)c1c(F)cccc1Nc1nc(Nc2cc3c(cc2OC)CCN3C(=O)CN(C)C)nc2[nH]ccc12,5.9 µM (active),
COc1cc2c(Oc3ccc(NC(=O)C4(C(=O)Nc5ccc(F)cc5)CC4)cc3F)ccnc2cc1OCCCN1CCOCC1,1.87 µM (active),
O=C(C=Cc1cccnc1)NCCCCC1CCN(C(=O)c2ccccc2)CC1,,-10.1% (inactive)
Cc1ccc(C(=O)Nc2ccc(CN3CCN(C)CC3)c(C(F)(F)F)c2)cc1C#Cc1cnc2cccnn12,1.48 µM (active),
CN(C)Cc1c(C(=O)NCCOc2ccc(C(=O)NO)cc2)oc2ccccc12,3.72 µM (active),
CC[C@@H]1C(=O)N(C)c2cnc(Nc3ccc(C(=O)NC4CCN(C)CC4)cc3OC)nc2N1C1CCCC1,6.62 µM (active),
Cc1cn(-c2cc(NC(=O)c3ccc(C)c(Nc4nccc(-c5cccnc5)n4)c3)cc(C(F)(F)F)c2)cn1,18.7 µM (active),
CCc1c2c(nc3ccc(O)cc13)-c1cc3c(c(=O)n1C2)COC(=O)[C@]3(O)CC,3.32 µM (active),
COc1ccc(-c2cc3c(C)nc(N)nc3n(C3CCC(OCCO)CC3)c2=O)cn1 (stereo not drawn),,-6.09% (inactive)
COc1cccc(-c2ccc(NC(=O)C3=C(C(=O)O)CCC3)c(F)c2)c1,,-16% (inactive)
C[C@@H](Oc1cc(-n2cnc3ccc(CN4CCN(C)CC4)cc32)sc1C(N)=O)c1ccccc1C(F)(F)F,13.2 µM (active),
CC(C)(C)c1cnc(CSc2cnc(NC(=O)C3CCNCC3)s2)o1,0.935 µM (active),
CN1CC[C@@H](c2c(O)cc(O)c3c(=O)cc(-c4ccccc4Cl)oc23)[C@@H](O)C1,0.418 µM (active),
CC(C)c1cnn2c(NCc3ccccc3)cc(N[C@@H](CO)[C@H](O)CO)nc12,0.332 µM (active),
Cc1ccc(C(N)=O)cc1Nc1nccc(-c2cn(C(C)C)c3cnccc23)n1,6.79 µM (active),
Nc1ncnc2c1c(-c1cnc3[nH]ccc3c1)nn2C1CCCC1,1.87 µM (active),
C=CC(=O)Nc1cccc(Oc2nc(Nc3ccc(N4CCN(C)CC4)cc3)ncc2Cl)c1,2.96 µM (active),

# Source: PubChem BioAssay (NCATS)
